This is a sample that favours compounds with a hit; in the whole collection about 9.4% have one here.
Pf growth 96h: inhibits malaria parasite growth, 96 h; P. falciparum luciferase reporter growth, 96 h; hit rate 6.9% among 320,000; Potency, µM (highest dose often 28.7 µM), for inactives: top-dose activity change, negative = inhibition, most hits filed as inhibitors; also: % is scaled to controls: 0 for no effect and ±100 for the full control effect
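Erythrocytes infected with luciferase-expressing P. falciparum were dispensed at 2% hematocrit and 0.05% parasitemia (final), then incubated with compounds 96 hours at 37 C in 5% CO2. Luminescence after detection reagent addition reported growth.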
Pf growth 48h: inhibits P. falciparum growth in the first generation, 48 h; P. falciparum luciferase growth in erythrocytes, 48 h; Potency, µM (series often up to 28.7 µM), for inactives: at the highest dose activity change, negative = inhibition, hits mostly inhibitors; hit rate 5.9% among 310,000; AID 504832; also: % is scaled to controls: 0 for no effect and ±100 for the full control effect
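Luciferase-expressing parasites in RBCs, 2% Hct / 0.1% parasitemia final; RPMI 1640 + 0.5% Albumax; 37 C, 5% CO2, one generation; luminescence read-out, lower signal = inhibition.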
SARS PLpro yeast: inhibitors of SARS-CoV papain-like protease in yeast; AID 485353; hit rate 0.19% among 330,000; S. cerevisiae expressing SARS-CoV PLpro, growth rescue; Potency, µM (top dose mostly 32.9 µM), without a hit: top-dose activity, positive = growth rescue, most hits filed as activators; calls by dose curve; also: 0% is about no effect; nearly all actives have a fitted effect of over 55% in size
AMA1-RON2 inh: inhibitors of Plasmodium falciparum AMA1-RON2 interaction. AlphaScreen AMA1-biotinylated RON2 peptide binding. Potency, µM (top dose mostly 58.2 µM), inactives show top-dose activity change, negative = inhibition, hits mostly inhibitors. hit rate 0.2% among 360,000;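 also: 0% = vehicle wells and -100% = peptide control; nearly all actives have a fitted effect of over 45% in size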
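AMA1 (3D7) with his tag at 25 nM final met compounds first, then biotinylated RON2 peptide at 25 nM; detection used donor plus acceptor beads, 10 µg/mL apiece, read by AlphaScreen after 30 min at room temperature.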
* = called active by the depositor; ? = inconclusive; nt = no result given; [ ] = dose if it differs, or a comment. Unless noted, calls follow the shape of the dose curve; as a rule, active = well fitted curve in the direction sought with a large enough effect; inconclusive = small, poorly fitted or top-dose-only effect, or another doubt; inactive = no such curve, though single readings can be large; an effect the other way counts as inactive or inconclusive. Potency is read from the fitted curve at half-maximal effect.

SMILES | Pf growth 96h | Pf growth 48h | SARS PLpro yeast | AMA1-RON2 inh
O=C(NCc1ccccc1)C1=C[C@@H](c2coc3ccccc3c2=O)C[C@@H](OCc2ccc(CO)cc2)O1 | 4.15µM* | ? | -2.6% | -10.5%
CCCNC(=O)C1CC(=O)N(c2ccc(OCc3ccc(F)cc3)cc2)C1 (centres undefined) | ? | 243.1% | -4.0% | -1.9%
C[C@H](CO)N1C[C@H](C)[C@@H](CN(C)C(=O)Oc2ccccc2)OCc2cn(nn2)CCCC1=O | nt | nt | nt | 17.6%
Cc1cc(OCC(=O)Nc2ccc(N3CCN(C(=O)c4ccco4)CC3)cc2)cc(C)c1Cl | ? | 9.28µM* | 1.9% | 7.7%
O=C(Cc1cccs1)NC1CCCC1 | 16.2% | 35.5% | 1.3% | 3.5%
C1CCC(C(CC2CCCCN2)C2CCCCC2)CC1 (centres undefined) | 4.15µM* | 3.7µM* | -4.6% | 7.6%
COc1ccc(S(=O)(=O)Nc2cc(Sc3ncn[nH]3)c(O)c3ccccc23)cc1 | 2.94µM* | nt | -46.2% | nt
Cc1ccc(N2CC(C(=O)Nc3cccc(F)c3)CC2=O)cc1 (centres undefined) | 2.33µM* | -6.1% | 10.2% | -5.6%
O=C(O)CCNc1ccc(NCCC(=O)O)c2c1C(=O)c1ccccc1C2=O | ? | ? | -4.8% | 15.8µM*
O=C(NC(=S)Nc1ccc(S(=O)(=O)N2CCCC2)cc1)c1cccs1 | ? | -17.4% | 18.2% | 34.8%
Cc1ccc(OCC(=O)Nc2ccc(N3CCN(C(=O)c4ccco4)CC3)cc2)cc1C | 35.0% | -15.8% | -0.7% | -19.8%
COc1cc2c(cc1OC)C(C(=O)NC(C)c1ccccc1)CC(=O)N2 (centres undefined) | 0.0% | 30.1% | -1.7% | 5.5%
C/C(=N\Nc1ccc(C(=O)c2c(C)cc3ccccn23)cc1[N+](=O)[O-])c1ccc(O)cc1 | ? | 9.28µM* | 0.3% | 8.5%
Cc1cc(NC2CCCCC2)nc(NCc2ccccc2)n1 | 1.47µM* | 1.85µM* | ? | -2.4%
Cc1cc(C)c(S(=O)(=O)Nc2cc(SCC(=O)O)c(O)c3ccccc23)cc1C | 2.62µM* | 10.4µM* | -6.4% | -19.7%
COc1cccc(Cn2c3ccc(NC(=O)CCc4ccc(F)cc4)cc3c(=O)n2C)c1 | nt | nt | nt | 12.5%
COc1ccc(C)cc1NC(=O)CSc1nc2ccccc2nc1N1CCCC1 | ? | ? | 5.5% | 14.3%
COc1ccc(Br)cc1CN(C)C(=O)Cc1ccc(OC)c(S(=O)(=O)N2CCOCC2)c1 | 6.57µM* | ? | 3.3% | -3.5%
c1ccc(-c2nnc(-c3ccco3)n2-c2ccccc2)cc1 | 35.2% | -14.9% | -18.0% | -1.0%
Cn1c(-[n+]2c(-c3ccccc3)cc(-c3ccccc3)cc2-c2ccccc2)nc2c([N+](=O)[O-])cccc21 | ? | 11.7µM* | 1.5% | 42.9%
Cn1nccc1C(=O)N(CCN1CCCCC1)CC1CCCN(C2CCCC2)C1 (centres undefined) | 64.9% | -19.1% | -7.7% | 19.2%
O=[N+]([O-])c1cc(-c2nc(-c3ccncc3)no2)cc([N+](=O)[O-])c1 | 1.85µM* | ? | -30.9% | 11.6%
C/C1=C\[C@@H](C)C/C=C/[C@H]2[C@@H]3O[C@]3(C)[C@@H](C)[C@H]3[C@H](Cc4c[nH]c5ccccc45)NC(=O)[C@]32C(=O)/C=C/C(=O)[C@@H]1O | 59.3% | 0.294µM* | -1.3% | -21.3%
CCOC(=O)N1CCN(C(=O)c2noc3c2COc2ccccc2-3)CC1 | ? | -28.7% | -3.5% | -16.2%
O=C(NCc1ccccc1)C1=C[C@@H](c2csc3ccccc23)C[C@@H](OCc2ccc(CO)cc2)O1 | ? | ? | -1.6% | 0.0%
SMILES | Pf growth 96h | Pf growth 48h | SARS PLpro yeast | AMA1-RON2 inh
Cc1ccc2[nH]c(-c3ccccc3)c(CN3CCN(C)CC3)c(=O)c2c1 | ? | nt | 0.6% | 0.0%
COc1cc(OC)c(S(=O)(=O)N2CCN(C(=O)c3ccccc3F)CC2)cc1NC(C)=O | -21.1% | -10.3% | -0.3% | 2.7%
COCC(C)NC(=S)NC(=O)c1cc(S(=O)(=O)N2CCOCC2)ccc1C (centres undefined) | 0.7% | 1.8% | 3.1% | 3.5%
CSCCOC(=O)c1[nH]c2c(c1C)C(=O)CC(c1ccco1)C2 (centres undefined) | 3.7µM* | ? | -1.3% | -24.7%
COc1ccc(OCCSc2nnc3c(Cl)cc(Cl)cn23)cc1 | ? | 10.1% | -6.6% | 9.5%
CN(C)N1C(N)=C(C#N)C(c2cccnc2)C2=C1CCCC2=O (centres undefined) | 13.1µM* | -16.5% | 6.3% | -19.7%
COc1ccc(NC(C)=O)cc1S(=O)(=O)N1CCN(C(=O)c2ccccc2F)CC1 | ? | 2.08µM* | -0.1% | -5.7%
CS(=O)(=O)N(CC(=O)N1CCN(c2ccccc2F)CC1)C1CCCCC1 | 0.0% | 14.3% | 1.5% | -2.2%
O=C(NCc1ccc(F)cc1)c1cc(C2CCCN(C(=O)CCCc3ccccc3)C2)on1 (centres undefined) | nt | nt | nt | -1.7%
COC(=O)c1ccc(CSc2nnc(CNC(=O)c3ccc(OC)cc3)o2)o1 | ? | 5.5% | ? | -12.1%
COC(=O)C1CC(c2ccccc2)N(c2ccccc2)O1 (centres undefined) | nt | nt | nt | 16.6%
Cc1ccc(Nc2cc(C)nc(NCc3ccccc3)n2)cc1 | 43.6% | 0.657µM* | 1.8% | -11.5%
COc1ccc(NC(=O)C/C(C)=N/NC(=O)C2CCCCC2)c([N+](=O)[O-])c1 | 10.4µM* | 30.6% | -2.5% | 21.7%
COc1ccc(CN(C)C(=O)Cc2ccc(OC)c(S(=O)(=O)N3CCOCC3)c2)cc1OC | ? | -17.0% | 2.7% | 91.5%
Cc1c(C(=O)OCc2ccccc2)[nH]c2c1C(=O)CC(c1ccco1)C2 (centres undefined) | 2.9% | 1.47µM* | -3.2% | -21.4%
CCC(=O)Nc1ccc(-c2nnc(SCc3ccc(C(=O)Nc4nccs4)cc3)n2CC)cc1 | 5.3% | 7.38µM* | -7.5% | -5.3%
O=C(NC1CC1)C1=C[C@@H](c2csc3ccccc23)C[C@@H](OCc2ccc(CO)cc2)O1 | 13.1µM* | ? | -4.5% | 4.5%
O=S(=O)(Nc1cccnc1Cl)c1ccc(F)cc1 | -8.4% | -9.8% | -2.3% | -6.4%
CC(=O)Nc1ccc(NC2=CC(=O)c3ccccc3C2=O)cc1 | 0.586µM* | ? | -0.5% | -29.8%
Cc1ccc(NC(=O)Cc2ccc(Cl)cc2)cc1S(=O)(=O)N1CCCCCC1 | ? | 13.1µM* | 3.2%[6.58 µM] | 13.1%
COC(=O)c1ccccc1C(=O)N(Cc1cccnc1)CC1CCCN(C2CCCCC2)C1 (centres undefined) | 13.1µM* | ? | 19.2% | 7.8%
COC(=O)c1cc(OC)c(OC)cc1NCC(=O)Nc1ccc(OC)c(OC)c1 | 44.3% | ? | 7.9% | ?
CC(=O)Nc1ccc(NC(=O)C(C)OC(=O)C2(c3ccc(F)cc3)CCCC2)cc1 (centres undefined) | ? | ? | 1.6% | 0.0%
Cc1ccc2nc(N3C(=O)C(O)=C(C(=O)c4ccco4)C3c3ccc(C)o3)sc2c1 (centres undefined) | 5.22µM* | 58.6% | -16.7% | 7.8%
CCOc1ccc(N2CC(C(=O)Nc3ccc(F)cc3F)CC2=O)cc1 (centres undefined) | 9.28µM* | -9.4% | 0.0% | 4.5%
